# Inconclusive results are not listed. The source made the active and inactive calls. Calls come from the whole dose curve; as a rule, active = well fitted curve in the direction sought with a large enough effect; inconclusive = small, poorly fitted or top-dose-only effect, or another doubt; inactive = no such curve, though single readings can be large or run the other way.
# Molecular target: Polyunsaturated fatty acid lipoxygenase ALOX15 (Homo sapiens) (UniProt P16050)
# Test: Counterscreen qHTS for inhibitors of human arachidonate 12S-lipoxygenase (ALOX12): ALOX15 Assay; note: 0% is about no effect
# Details: purified ALOX15 enzyme activity; series mostly up to 110 µM; activity change, negative = inhibition: at the top concentration
# How it was run: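 Purified human ALOX15 (15hLO-1) at 40 nM in 25 mM HEPES, 0.01% Triton X-100, pH 7.5, preincubated with compound 15 min at RT. Then 50 uM arachidonic acid for 30 min; hydroperoxide detected by Fe-xylenol orange as the 573/405 nm absorbance ratio.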
# Sequence of Polyunsaturated fatty acid lipoxygenase ALOX15 (Homo sapiens) (P16050 whole entry, looked up): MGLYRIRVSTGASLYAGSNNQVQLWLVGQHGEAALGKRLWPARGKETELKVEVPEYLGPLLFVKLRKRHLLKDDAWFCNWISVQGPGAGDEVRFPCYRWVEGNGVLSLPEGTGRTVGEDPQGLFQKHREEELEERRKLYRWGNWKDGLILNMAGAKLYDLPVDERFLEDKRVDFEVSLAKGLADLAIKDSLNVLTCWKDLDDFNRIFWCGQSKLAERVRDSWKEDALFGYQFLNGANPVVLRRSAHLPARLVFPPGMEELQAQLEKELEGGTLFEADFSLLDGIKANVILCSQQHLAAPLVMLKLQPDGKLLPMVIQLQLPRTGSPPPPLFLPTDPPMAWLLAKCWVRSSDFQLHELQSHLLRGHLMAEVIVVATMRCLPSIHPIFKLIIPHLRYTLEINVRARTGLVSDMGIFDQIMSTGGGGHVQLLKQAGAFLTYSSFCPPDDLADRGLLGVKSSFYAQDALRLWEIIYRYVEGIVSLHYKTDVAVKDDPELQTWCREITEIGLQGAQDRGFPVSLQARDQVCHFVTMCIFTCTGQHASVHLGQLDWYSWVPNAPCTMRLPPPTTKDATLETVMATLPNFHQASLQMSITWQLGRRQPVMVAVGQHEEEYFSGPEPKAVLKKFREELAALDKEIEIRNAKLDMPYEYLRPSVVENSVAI
row,Compound,"activity change, negative = inhibition"
1,O=C1Nc2ccccc2CN(C/C=C/c2ccccc2)C12CCNC2 (stereo not drawn),-5.11% [at 146 µM] (inactive)
2,COc1ccc(-c2nc(C3CC3)nc3c2CCN(C(=O)c2ccc(C(F)(F)F)cc2)CC3)cc1,-0.0788% (inactive)
3,CC(=O)NC1CC2(CCN(C(=O)Cc3cnc[nH]3)CC2)c2ccccc21 (stereo not drawn),-6.24% (inactive)
4,Cc1ccc2nc(C3CCN(Cc4cccs4)CC3)[nH]c(=O)c2c1,-12.2% [at 146 µM] (inactive)
5,Nc1ccc(CN2CCCC3(Cc4ccccc4CNC3=O)C2)cc1 (stereo not drawn),5.49% [at 146 µM] (inactive)
6,C[S+](=O)([O-])N1Cc2ccccc2OC2(CCN(C(=O)c3ccc(N)nc3)CC2)C1,-15.1% (inactive)
7,CCCN1CCCC2(Cc3ccccc3CN(C(=O)Cc3ccccc3)C2)C1 (stereo not drawn),-27.1% (inactive)
8,Cc1cc(C)cc(CN2CCC3(Cc4ccccc4CNC3=O)C2)c1 (stereo not drawn),-8.12% [at 146 µM] (inactive)
9,CCOCCCNc1ncnc2c1CN(C1CCCNC1)C(=O)CN2C (stereo not drawn),-10.3% (inactive)
10,NCc1ccc(-c2cccc(Cl)c2)cc1,26.5% [at 146 µM] (inactive)
11,O=C(c1ccc(C(F)(F)F)cc1)N1CCCC2(CC(c3ccccc3)=NO2)C1 (stereo not drawn),2.85% (inactive)
12,CN1CCC(C(=O)N2Cc3ccccc3CC3(CCCN(CC4CCNC4)C3)C2)CC1 (stereo not drawn),-33.8% (inactive)
13,CC(=O)Nc1ccc(CN2CC3(C2)C(=O)Nc2ccccc23)cc1,-5.88% [at 146 µM] (inactive)
14,CCCC(=O)N1Cc2ccccc2CC2(CCCCN2Cc2ccccn2)C1 (stereo not drawn),47.5% (inactive)
15,Cc1ccc(CN2CCC3(Cc4ccccc4CNC3=O)C2)cc1C (stereo not drawn),-25.1% [at 146 µM] (inactive)
16,COc1cccc([S+](=O)([O-])N2CC(Oc3ccc(F)c(F)c3)C2)c1,8.83% (inactive)
17,COc1cc(CN2CCC3(Cc4ccccc4CNC3=O)C2)cc(OC)c1 (stereo not drawn),-3.22% (inactive)
18,CC(=O)N1CCN(c2ncnc3c2CN(C2CCCNCC2)C(=O)CN3C)CC1 (stereo not drawn),-3.89% (inactive)
19,CC(=O)N1CCn2cc(C(=O)N3CCOCC3)nc2C1,-15.5% [at 146 µM] (inactive)

row,Compound,"activity change, negative = inhibition"
1,Cn1cccc1CN1CCC2(CC1)C(=NC1CCCCC1)NC(=O)N2c1cc(F)cc(F)c1,-4.86% (inactive)
2,CCC(=O)N1Cc2ccccc2CC2(CCCCN2CC2CCNC2)C1 (stereo not drawn),-2.21% (inactive)
3,COc1ccc(CCNc2ncnc3c2CN(C2CCCNC2)C(=O)CN3C)cc1 (stereo not drawn),-23% (inactive)
4,CN1CC(=O)N(C2CCCNC2)Cc2c(NCCc3ccccc3F)ncnc21 (stereo not drawn),-11% (inactive)
5,O=C1NCc2ccccc2CC12CCN(Cc1cc(F)ccc1F)C2 (stereo not drawn),-20.4% [at 146 µM] (inactive)
6,CC(=O)N1CCN(c2ccc(Cl)nn2)C(=O)C1,-19.6% [at 146 µM] (inactive)
7,N#Cc1cccc(CN2CCCC(c3nc4ccc(F)cc4c(=O)[nH]3)C2)c1 (stereo not drawn),-27% (inactive)
8,CN1CC(=O)N(C2CCNC2)Cc2c(NC3CCCC3)ncnc21 (stereo not drawn),-2.56% [at 146 µM] (inactive)
9,CN1CC(=O)N(C2CCNCC2)Cc2c1ncnc2N1CCC(O)CC1,-4.21% (inactive)
10,COc1cccc(N2C(=O)NC(=NC3CCCC3)C23CCCN(CC2CC2)C3)c1 (stereo not drawn),-13% (inactive)
11,CCOC(=O)C1CC1CN1CCCC2(Cc3ccccc3CNC2=O)C1 (stereo not drawn),1.6% (inactive)
12,O=C(c1ccccn1)N1CCc2nc(C3CC3)nc(-c3ccc(Cl)cc3)c2C1,-1.45% (inactive)
13,CCNc1ncnc2c1CN(C1CCNC1)C(=O)CN2C (stereo not drawn),-18.4% [at 146 µM] (inactive)
14,O=C1NC(=NC2CCCC2)C2(CCCN(Cc3ccsc3)C2)N1c1cc(F)cc(F)c1 (stereo not drawn),-2.59% (inactive)
15,CCCC(=O)N1Cc2ccccc2CC2(CCN(Cc3ccccc3)CC2)C1,-9.59% (inactive)
16,Cc1ccc(C(=O)N2CCC3(CC(C(C)C)=NO3)C2)cc1 (stereo not drawn),12.7% [at 146 µM] (inactive)
17,COc1ccc(-c2cc(C(=O)NCC(C)C)c3c(C)nn(-c4ccccc4)c3n2)cc1,-25.2% (inactive)
18,COc1cccc(N2C(=O)NC(=NC3CCCC3)C23CCN(Cc2ccsc2)C3)c1 (stereo not drawn),-47.3% (inactive)
19,CCC(=O)N1Cc2ccccc2CC2(CCCCN2CC2CCOCC2)C1 (stereo not drawn),15.2% (inactive)
